# Source: PubChem
# This is a sample that favours compounds with a hit; in the whole collection about 4.3% have one here.
# Wnt bcat act: activators of Wnt/beta-catenin signaling; Wnt/beta-catenin reporter cell assay, activator, plate reader; activation, % at 9.35 µM; actives 1.2% (n = 300,000); in the data active = activation above about 30%, passing the limit was not always enough
# HSF-1 act: increases HSF-1 driven luciferase reporter signal; NIH3T3-HGL HSF-1 luciferase reporter, MG132, 8 h; 100% = twice DMSO control signal; activation, % at 9 µM; actives 1.7% (n = 300,000);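 active = mean replicate activation of at least 50% with a set share of replicates each reaching 50%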
# SMARCA2 act: activators of SMARCA2 function; MG213 cells, MMTV-luciferase reporter, dexamethasone, overnight; activation, % at 9.1 µM; actives 1% (n = 370,000); AID 652017; in the data active = activation above about 7.8%
# MITF act: MITF TRPM1 promoter activation in melanoma cells; SK-MEL-5 TRPM1-promoter luciferase, 24 h; % of positive control, neutral wells = 0; activation, % at 12.5 µM; actives 0.75% (n = 300,000); AID 588334;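 active = mean activation of at least 80% with every replicate also reaching 80%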
# HSF1 inh: HSF1 inhibition. NIH3T3-HGL HSE-luciferase, MG132-induced, luminescence 8 h; hits give low values. activity change, negative = inhibition, % at 7.5 µM (by protocol). actives 0.77% (n = 300,000). AID 2098;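 active = more than half of replicate wells show activity change below -50%, luminescence cut by over half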;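 note: luciferase reports HSF-1 transcriptional activity via heat shock element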
# esBAF inh: blocks esBAF chromatin remodeling in mouse ES cells. Bmi1-luciferase knock-in reporter, 24 h; 100% = twice the neutral-well signal. reporter increase, % at 12.5 µM. actives 2% (n = 350,000). AID 602393; in the data active = activation above about 40%;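 note: a rise in the Bmi1 reporter signal indicates esBAF inhibition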
# A number is an active result; n = inactive; u = inconclusive; x = no result shown.
SMILES,Wnt bcat act,HSF-1 act,SMARCA2 act,MITF act,HSF1 inh,esBAF inh
Cc1ccc(S(=O)(=O)Nc2cccc3c2O[C@@H](CN(C)CC2CC2)[C@H](C)CN([C@H](C)CO)C3=O)cc1,x,x,x,x,x,n
COc1ccc(C(=O)/C=C/N(C)C)cc1,65.5,n,n,x,n,n
COCCNC(=O)C1CC(=O)N(C2CCCCC2)C1 (centres undefined),x,55,n,n,n,n
COc1ccc(/C=C/C(=O)NC(=S)Nc2ccc(S(=O)(=O)Nc3cc(OC)ncn3)cc2)cc1,n,x,n,n,x,x
COc1ccc(C2=CC(=O)C[C@H](c3ccc(F)cc3)C2)cc1OC,n,x,n,n,x,n
COc1ccc(C)c2sc(NC(=O)C3=COCCO3)nc12,n,n,n,n,-69.2,n
COc1ccc(NC(=O)N(C)C[C@@H]2Oc3c(NC(=O)c4cnccn4)cccc3C(=O)N([C@@H](C)CO)C[C@H]2C)cc1,x,x,x,x,x,n
Cn1cnc([N+](=O)[O-])c1Sc1nc2ccccc2[nH]1,n,n,n,x,n,x
Cc1ccc(NC(=O)COC(=O)[C@H](C)N2C(=O)C3CC=CCC3C2=O)cc1S(=O)(=O)N(C)C (some centres undefined),n,67.9,n,n,n,x
Cc1ccc(S(=O)(=O)NNC(=O)c2sc3nc(C)cc(C)c3c2-n2cccc2)cc1,n,73.0,n,x,n,n
Cc1cc(CN2CCCCC2)oc1C(=O)O,n,x,n,n,x,x
CC(C)OC(=O)CSc1nnc(C2CCCCC2)n1N,41.5,n,n,x,n,x
O=C(Nc1ccccn1)c1ccc(Br)s1,n,n,n,x,n,48
CC(C)COc1ccc(-c2cc(C(=O)NN)[nH]n2)cc1,x,52,n,n,n,x
C[C@H](CO)N1C[C@H](C)[C@H](CN(C)C(=O)Nc2ccc(C(F)(F)F)cc2)Oc2ccc(NC(=O)NC3CCCCC3)cc2CC1=O,x,x,x,x,x,n
O=C(Nc1ccccc1Sc1ccccc1)c1ccc(F)cc1,n,n,n,n,n,x
Nn1c(CSc2ccccn2)nc2ccccc2c1=O,x,n,n,n,n,x
COc1cc(/C=N/NC(=O)c2cccc([N+](=O)[O-])c2)ccc1OCc1ccccc1,n,n,n,u,n,42.9
CCN(c1ccccc1)S(=O)(=O)c1ccc(Cl)c(C(=O)N(CC2CCCO2)C2CCS(=O)(=O)C2)c1 (centres undefined),n,n,n,n,-58,x
Cc1ccc(S(=O)(=O)N(C)C[C@@H]2Oc3ccc(NC(=O)Cn4cnnn4)cc3C(=O)N([C@@H](C)CO)C[C@@H]2C)cc1,x,x,x,x,x,n
CCC(=O)N1[C@@H]2Cn3c(cccc3=O)[C@H]1[C@@H](C(=O)N1CCCCC1)[C@@H]2CO,x,x,x,x,x,n
Cc1ccc2nc(-c3ccncc3)[nH]c2c1,n,n,n,x,n,n
O=C(Nc1cc(-c2ccccc2)[nH]n1)c1ccccc1,43,n,n,x,n,x
c1ccc(-c2ncc(-c3ccn[nH]3)s2)cc1,n,53,n,n,n,n
CC(C)NC(=O)Nc1ccc2c(c1)CC(=O)N([C@H](C)CO)C[C@@H](C)[C@H](CN(C)Cc1ccccc1)O2,x,x,x,x,x,n
SMILES,Wnt bcat act,HSF-1 act,SMARCA2 act,MITF act,HSF1 inh,esBAF inh
COc1ccccc1Nc1nc(NCCCN(C)C)nc(N)c1[N+](=O)[O-],n,n,n,n,-73,n
Cc1cccc(OCc2nc(C#N)c(NCCN(C)C)o2)c1,n,n,n,n,n,n
O=C(CSc1nnc(-c2ccco2)n1Cc1ccccc1)OC1CCCCC1,x,78.7,n,x,n,67.7
CC(C)NC(=O)Nc1ccc2c(c1)C(=O)N([C@H](C)CO)C[C@@H](C)[C@@H](CN(C)Cc1ccc(-c3ccccc3)cc1)O2,x,x,x,x,x,n
O=c1[nH]c(CSc2ccccn2)nc2c1cnn2-c1ccccc1,n,57,n,n,n,x
O=C(C[C@@H]1C[C@H]2c3cc(NC(=O)CC4CC4)ccc3O[C@H]2[C@@H](CO)O1)NCc1ccncc1,x,x,x,x,x,n
Cc1ccsc1/C=N/Nc1ccc(F)cc1F,n,n,n,94.8,n,x
O=C(NC(=S)Nc1ccccn1)c1ccccc1,39,n,n,n,n,n
CC12c3ccccc3C(c3ccccc31)C1C(=O)N(Cc3cccnc3)C(=O)[C@H]12 (some centres undefined),x,70,n,n,n,x
